Out of some 420,000 compounds screened, about 50,000 (12%) were called active. Inconclusive results (about 26%) are left out. Calls come from the whole dose curve; as a rule, active = well fitted inhibition curve with a large enough effect; inconclusive = small, poorly fitted or top-dose-only effect; inactive = flat fitted curve, though single readings scatter. Shown is part of a subset that was picked to be rich in actives. Where a call stands in place of a potency, no number is given.
Potency is the fitted concentration of half-maximal effect.

The test can be described thus: qHTS for Inhibitors of human tyrosyl-DNA phosphodiesterase 1 (TDP1): qHTS in cells in presence of CPT. Note: nearly all actives have a fitted effect of over 55% in size. Conditions: chicken DT40 Tdp1-/-;hTDP1 cells + 20 nM CPT, ATP luminescence, 48 h; series mostly up to 46.2 µM. An excerpt: Human tyrosyl-DNA phosphodiesterase 1 (TDP1) is a novel repair gene, and we propose to use it as a new target for anticancer drug development. TDP1 is not an essential protein, but under treatment with topoisomerase I poison (camptothecin: CPT), TDP1 works as a critical factor for cell survival. To directly identify novel TDP1 inhibitors active in a cellular environment, we have knocked-out the Tdp1 gene in chicken DT40 cells (Tdp1-/-) and generated a complemented counterpart cells that contains a stable transfection of the human TDP1 gene (Tdp1-/-;hTDP1 cells). For the primary screen, Tdp1-/-;hTDP1 cells will be exposed to small molecules in the presence or absence of CPT, and their growth kinetics will be evaluated after 48 hours by measuring ATP activity. […] The hit compounds will then be evaluated in the presence or absence of CPT using Tdp1-/- cells. […] In tertiary assays, biochemical gel-based assays will be used to assess whether the hit compounds specifically target TDP1. To this end, we have screened this cell line against the MLSMR in two primary screens. In one screen we add CPT and in the other we screen in the absence of CPT; this AID represents the screen where CPT was present. NIH Chemical Genomics Center [NCGC] NIH Molecular Libraries Probe Centers Network [MLPCN] MLPCN Grant: MH095538 Assay Submitter (PI): Yves Pommier, NCI
DT40-hTDP1 cells with 20 nM Camptothecin (add 20 microL of 1 mM CPT stock in 1 L of cell culture medium) were dispensed at 400 cells/5microL/well in tissue culture treated 1536-well white wall/solid bottom assay plates (Greiner Bio-One North America, NC, U.S.A.) using a Multidrop Combi 8 channel dispenser (Thermo Fisher, Waltham, MA, USA). 23 nL compounds and controls were transferred using the pin tool (Kalypsys, San Diego, CA, USA) to the assay plates. The assay plates were then incubated at 37 masculineC for a minimum 48 hr. Three microL of Cell Titer Glo solution was added to the plates and incubated at RT in dark for 30 min. Luminescence was read using ViewLux (Perkin Elmer) with 1 sec exposure slow speed, high gain and 2x binning.
(In general: In qHTS, concentration-response curves come from the screen itself.)
Consider `Nc1cccc(S(=O)(=O)Nc2ccc(SC(F)F)cc2)c1`, for which the Potency result is “inactive”.
Take `CCOc1ccc(CCNC(=O)COC(=O)c2ccc(F)c(S(=O)(=O)N3CCOCC3)c2)cc1OCC`: the Potency result was “inactive”.
`O=C(NC1CCCCC1)c1ccc(CNc2c(N3CCOCC3)c(=O)c2=O)cc1`: the Potency result was “inactive”.
`CN1CCCN(C(=O)C2CCCCC2)CC1`: the Potency result was “inactive”.
As to `COc1ccc(C)cc1NC(=O)CSc1nnc2ccc(-c3ccccn3)nn12`, the Potency entry is “inactive”.
Regarding `CCOC(=O)Cn1c(=O)n(Cc2ccc(OC)cc2)c(=O)c2cccnc21`, the Potency entry is “inactive”.
For `Cc1ccc(Nc2c3c(nc4ccccc24)CCC3)cc1`, the Potency was 11.6 µM (active).
Consider `COc1ccc(C(=O)Nc2ccccc2C(=O)N/N=C/c2ccc(O)c(OC)c2)cc1`, for which the Potency was 16.4 µM (active).
Take `C=CCOc1ccccc1NC(=O)CN1C(=O)CNC1=O`: the Potency result was “inactive”.
Take `CC(C)CC(=O)NC(=S)Nc1ccc(F)cc1F`: the Potency result was “inactive”.
With `O=C(c1cc(-c2ccc(O)cc2)on1)N1CCOCC1`, the Potency entry is “inactive”.
For `CCOC(=O)c1ccccc1NC(=O)CCc1c(C)nc2c(c1C)c(=O)n(C)c(=O)n2C` the value was “inactive”.
Regarding `CCOC(=O)CSc1nnc(-c2ccc([N+](=O)[O-])cc2)o1`, the Potency entry was “inactive”.
As for `CNc1cc(-c2c(OC)cccc2OC)ncn1`, the Potency result was “inactive”.
As for `CC(C)(Oc1ccc(Cl)cc1)C(=O)OCC(=O)NCCc1ccc(S(N)(=O)=O)cc1`, the Potency entry was “inactive”.
As for `CCOC(=O)C1=C(O)/C(=C/c2ccc(OCC(=O)Nc3ccc(C)cc3)cc2)N=C1C`, the Potency entry was “inactive”.
In the case of `Cc1ccc(N(Cc2cc(=O)[nH]c3ccccc23)C(=O)CCl)cc1`, the Potency was 2.91 µM (active).
On to `O=C(NCc1ccccc1)C1CNCC(C(=O)NCc2ccccc2)C1` (configuration not stated), for which the Potency entry was “inactive”.
For `COc1ccc(/C=N\NC(=O)c2sc(N)nc2C)cc1OC`, the Potency result is “inactive”.
For `CC(C)(C)C1CCC(NC(=O)c2cnn3c2NC(=C2CC2)C=C3C(F)F)CC1` (configuration not stated), the Potency is 10 µM (active).
For `COC(=O)Cc1c(O)ccn(Cc2cccc(C(F)(F)F)c2)c1=O` the value was “inactive”; for `COc1ccccc1C(=O)COC(=O)CSCC(=O)Nc1cc(C)on1`, “inactive”; for `COC(=O)C1C(=O)NCC1c1ccc(OC)cc1` (configuration not stated), “inactive”.
For `CCCCCn1nnnc1-c1nc2cc3ccccc3cc2[nH]c1=O`, the Potency is 4.11 µM (active).
For `O=C1CCC(=O)N(c2ccccc2)N1` the value was “inactive”; for `O=C(Nc1cc(C(F)(F)F)ccc1Cl)c1nc2ccccc2nc1N1CCCCC1`, “inactive”; for `CC(=O)c1nc2ccccc2n1Cc1ccccc1`, “inactive”.
For `CCNC(=O)C1(C)CCN(Cc2ccc(C(=O)OCC)o2)C1` (configuration not stated) the value was “inactive”; for `CCNS(=O)(=O)c1ccc(CCC(=O)N2CCN(c3cc(Cl)ccc3C)CC2)cc1`, 13 µM (active).
Turning to `COc1ccc(S(=O)(=O)NCC(c2ccco2)N2CCOCC2)cc1` (configuration not stated), the Potency entry was “inactive”.
For the molecule `COCCNC(=O)c1cc(-c2cccc(Cl)c2)on1`, the Potency entry is “inactive”.
Regarding `CCCCNS(=O)(=O)CCNCc1ccccc1OC`, the Potency entry is “inactive”.
On to `CC(=O)Nc1cc(C(=O)O)ccc1S(=O)(=O)c1ccc(Cl)cc1`, for which the Potency result was “inactive”.
For `CCOc1ccc(NC(=O)CCC(=O)N/N=C/c2ccc([N+](=O)[O-])s2)cc1` the value was 10.3 µM (active); for `CN(C)S(=O)(=O)c1ccc(N2CCCC2=O)c([N+](=O)[O-])c1`, “inactive”.
As for `COc1cccc(CCNC(=O)c2cccc(NC(=O)C3=C(C)OCCS3)c2)c1`, the Potency was 23.1 µM (active).
For the molecule `Cc1ccc2c(c1)N(CC(=O)NCCCN1CCCCC1)C(=O)c1cccnc1O2`, the Potency result is “inactive”.
For `CCC(C)(C)C1CCC(=NNC(=O)c2ccc(Br)o2)CC1` (configuration not stated) the value was “inactive”.
Take `Cc1csc(NC(=S)Nc2cccc(Cl)c2)n1`: the Potency is 1.64 µM (active).
For `CCOC(=O)N1CCN(S(=O)(=O)N2CCCC(C(=O)NCCCN3CCC(C)CC3)C2)CC1` (configuration not stated) the value was “inactive”.
In the case of `COc1ccc2c(C)cc(SCC(=O)NCC3CCCO3)nc2c1` (configuration not stated), the Potency entry was “inactive”.
For `COc1cc(NC(=O)CSc2nc3nc(C)c(Cc4ccc(C)cc4)c(C)n3n2)cc(OC)c1OC` the value was 13 µM (active); for `Cc1ccccc1NC(=O)Cc1nnc(SCC(=O)N2CCN(c3ccccc3)CC2)n1C`, “inactive”.
Take `Cc1cc(F)ccc1S(=O)(=O)Nc1ncnc2scc(-c3ccc(F)cc3)c12`: the Potency entry was “inactive”.
For `COc1ccc(CCN2C(=O)C(C)=C(C)C2=O)cc1OC` the value was “inactive”.
In the case of `COc1ccc2c(c1)c(=O)c(S(=O)(=O)c1ccc(F)cc1)cn2CC(=O)Nc1ccc(C)cc1C`, the Potency entry is “inactive”.
With `C=CCC[C@H](Cc1ccc(F)cc1)C(=O)OC[C@@H](Cc1c[nH]c2ccccc12)NC(=O)[C@H](CC=C)CC(=O)N[C@H](CO)Cc1ccccc1`, the Potency was 5.8 µM (active).
For `CN(N)c1nc(N2CCCC2)nc(N2CCCC2)n1`, the Potency result was “inactive”.
As to `CC(C)CCNC(=O)CSc1nc2ccccc2nc1Cc1ccc(Cl)cc1`, the Potency entry was “inactive”.
As for `FC(F)(F)c1cc(-c2ccco2)nc(N2CCOCC2)n1`, the Potency result was “inactive”.
Consider `COc1ccc2c(c1)CCCO[C@]21O[C@H](CCO)C[C@H](O)[C@H]1O`, for which the Potency result is “inactive”.
On to `CCc1ccc(NC(=O)CN2C(=O)CSC2=O)cc1`, for which the Potency entry was “inactive”.
On to `COc1ccc(C(=O)COC(=O)c2ccc([N+](=O)[O-])s2)cc1OC`, for which the Potency entry was “inactive”.
`COC(=O)c1ccc(NC(=O)CSc2nncn2-c2cccnc2)cc1`: the Potency result is “inactive”.
For `O=C(c1cc2ccccc2o1)N1CCN(c2cccc(C(F)(F)F)c2)CC1` the value was “inactive”; for `COc1ccc(CCNC(=O)CN(c2ccccc2)S(=O)(=O)c2ccccc2)cc1`, “inactive”.
For the molecule `Cc1ccc(NC(=O)C2(N3CCC3=O)CCCCC2)cc1`, the Potency result was “inactive”.
As for `Cn1c(-c2ccco2)nc2cc3ccccc3cc21`, the Potency is 11.6 µM (active).
With `O=C(CSc1nncn1-c1cccnc1)N1CCOCC1`, the Potency result was “inactive”.
For `CCOC(=O)c1c(NC(=O)NC(C)(C)C)sc2c1CCN(C)C2`, the Potency result was “inactive”.
For `COc1cc(C(=S)NC2CCCCC2)ccc1O`, the Potency result was “inactive”.
For `CC(=O)NC(=O)c1ccccc1O` the value was “inactive”.
Regarding `CC(=O)O[C@]1(C(C)=O)CC[C@H]2[C@@H]3C=C(C)C4=CC(=O)CC[C@]4(C)[C@H]3CC[C@@]21C`, the Potency entry was “inactive”.
As for `COc1ccccc1N1CCN(CC(=O)NCCc2ccc(S(N)(=O)=O)cc2)CC1`, the Potency entry was “inactive”.
For `COc1cc(COCC(O)CN2CCN(Cc3ccc4c(c3)OCO4)CC2)cc(OC)c1OC` (configuration not stated), the Potency entry is “inactive”.
As for `CCc1nc2ccc(C(=O)NCc3ccc(OC)cc3)cn2c1N(CC)Cc1cccc(Br)c1`, the Potency was 23.1 µM (active).
On to `COC(=O)CCCC1=CC2=CC(=O)C(C)(OC(=O)c3cccs3)C(=O)C2=CN1c1cccc(C#N)c1` (configuration not stated), for which the Potency result was “inactive”.

Values taken from PubChem BioAssay AID686979 (National Center for Advancing Translational Sciences (NCATS), 2013).
